Data taken from PubChem BioAssay (EPA / NIEHS).
Inconclusive results are not listed. Active and inactive are the calls of the source. Rule for the calls: active = hit-call score of the fitted dose curve at least 0.9, where 1 is the maximum; inconclusive = response in the unintended direction; inactive = score below 0.9.

Key:
[1] = biological target: rat CYP2C13, Cyp2c13 (gene 171521) (UniProt P20814); assay: NVS_ADME_rCYP2C13: NovaScreen (NVS) CYP450-related Enzyme Activity (ADME) Assay for rat CYP2C13 (AID 2283121)
Method in brief: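 Inhibition is read as decreased fluorescent product formation, referenced to acetonitrile vehicle. Cell-free recombinant rat Cyp2c13 reaction ran 0.75 hour; compounds first at 10 uM in duplicate, then concentration series for actives.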

[2] = biological target: rat CYP2A2, Cyp2a2 (gene 24895) (UniProt P15149); assay: NVS_ADME_rCYP2A2: NovaScreen (NVS) CYP450-related Enzyme Activity (ADME) Assay for rat CYP2A2 (AID 2283116)
Method in brief: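 Compounds first tested in duplicate at 10 uM, then in singleton concentration series up to 20 uM when over threshold. Activity of the recombinant enzyme read by fluorescence at 0.2 h, normalised to acetonitrile vehicle.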

rat CYP2B1, gene 24300 = assay: NVS_ADME_rCYP2B1: NovaScreen (NVS) CYP450-related Enzyme Activity (ADME) Assay for rat CYP2B1 (AID 2283117)
Method in brief: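 Cell-free fluorescence enzyme assay, recombinant rat CYP2B1, 0.75 h after dosing. Single-concentration duplicates at 10 uM preceded concentration series (max 20 uM) for actives; acetonitrile as negative-control baseline.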

[3] = biological target: rat CYP2C11, Cyp2c11 (gene 29277) (UniProt P08683); assay: NVS_ADME_rCYP2C11: NovaScreen (NVS) CYP450-related Enzyme Activity (ADME) Assay for rat CYP2C11 (AID 2283118)
Method in brief: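 Screened first at 10 uM in duplicate, hits followed by concentration-response. Recombinant rat enzyme activity monitored by fluorescence 0.33 h post-dosing, normalised to acetonitrile negative control.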

rat CYP2C6, gene 293989 = assay: NVS_ADME_rCYP2C6: NovaScreen (NVS) CYP450-related Enzyme Activity (ADME) Assay for rat CYP2C6 (AID 2283120)
Method in brief: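 Compounds first tested in duplicate at 10 uM, hits (e.g. 30% inhibition) re-run in singleton dose series to a 20 uM top concentration. Enzyme activity of recombinant rat CYP2C6 measured via fluorescent substrate turnover after 1 h; acetonitrile baseline.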

rat CYP3A1, gene 25642 = assay: NVS_ADME_rCYP3A1: NovaScreen (NVS) CYP450-related Enzyme Activity (ADME) Assay for rat CYP3A1 (AID 2283126)
Method in brief: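 Compounds went first at 10 uM duplicate, then to series with 20 uM maximum. Fluorescence from substrate turnover by the recombinant enzyme was measured 0.5 h post-dosing, inhibition scored against acetonitrile vehicle.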

[4] = biological target: rat CYP3A2, Cyp3a2 (gene 266682) (UniProt P05183); assay: NVS_ADME_rCYP3A2: NovaScreen (NVS) CYP450-related Enzyme Activity (ADME) Assay for rat CYP3A2 (AID 2283128)
Method in brief: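 Fluorescence readout of extracted rat CYP3A2 activity 0.5 h post-dose, acetonitrile as negative control. Single-point testing in duplicate at 10 uM, followed by concentration series to a 20 uM maximum for actives.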

[5] = biological target: rat CYP1A2, Cyp1a2 (gene 24297) (UniProt P04799); assay: NVS_ADME_rCYP1A2: NovaScreen (NVS) CYP450-related Enzyme Activity (ADME) Assay for rat CYP1A2 (AID 2283115)
Method in brief: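 Primary testing ran in duplicate at 10 uM, with actives re-tested across concentration series. Fluorescence intensity from substrate turnover by recombinant protein, measured 1 hour post-dosing, with signal loss scored against acetonitrile vehicle.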

[6] = biological target: rat CYP2C12, Cyp2c12 (gene 25011) (UniProt P11510); assay: NVS_ADME_rCYP2C12: NovaScreen (NVS) CYP450-related Enzyme Activity (ADME) Assay for rat CYP2C12 (AID 2283119)
Method in brief: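 Fluorescent-substrate turnover by recombinant rat CYP2C12, measured at 0.5 h, normalized to acetonitrile vehicle. Chemicals screened first at a single 10 uM concentration in duplicate, with concentration series for actives.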

[7] = biological target: rat CYP2D2, Cyp2d26 (gene 25053) (UniProt P10634); assay: NVS_ADME_rCYP2D2: NovaScreen (NVS) CYP450-related Enzyme Activity (ADME) Assay for rat CYP2D2 (AID 2283124)
Method in brief: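 Single-concentration duplicate testing at 10 uM, followed by concentration-response (top 20 uM) for chemicals passing threshold. Enzyme activity of the recombinant rat isoform measured by fluorescence after 0.75 h, acetonitrile as baseline.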

[8] = biological target: human Acetylcholinesterase (AChE), ACHE (gene 43) (UniProt P22303); assay: NVS_ENZ_hAChE: NovaScreen (NVS) Enzymatic Assay for human Acetylcholinesterase (AChE) (AID 2283129)
Method in brief: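 Actives from a duplicate single-point screen (25 uM) were followed up in concentration series. Enzyme activity read by absorbance (colorimetric) 0.33 hour after dosing, cell-free, normalized to DMSO, with loss of signal scored.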

[9] = biological target: human AMP-activated Protein Kinase, alpha 1 (AMPKa1), PRKAA1 (gene 5562) (UniProt Q13131); assay: NVS_ENZ_hAMPKa1: NovaScreen (NVS) Enzymatic Assay for human AMP-activated Protein Kinase, alpha 1 (AMPKa1) (AID 2283130)
Method in brief: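 Compounds were screened in duplicate at 25 uM, and those reaching ~30% inhibition were titrated up to 50 uM. The enzyme was recombinant human AMPKα1, and kinase turnover was read by fluorescence/mobility shift 1 h post-dosing as loss of signal versus DMSO.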

[10] = biological target: human AKT serine/threonine Kinase 1 (AKT1), AKT1 (gene 207) (UniProt P31749); assay: NVS_ENZ_hAKT1: NovaScreen (NVS) Enzymatic Assay for human AKT serine/threonine Kinase 1 (AKT1) (AID 2283138)
Method in brief: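 A biochemical assay with recombinant enzyme and specific substrate, read by fluorescence intensity with mobility-shift separation 1 hour after dosing. Actives from 25 uM duplicate screening were titrated up to 50 uM against DMSO baseline.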

[11] = biological target: rat CYP2D1, Cyp2d1 (gene 266684) (UniProt P10633); assay: NVS_ADME_rCYP2D1: NovaScreen (NVS) CYP450-related Enzyme Activity (ADME) Assay for rat CYP2D1 (AID 2283122)
Method in brief: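 Rat CYP2D1 enzyme activity measured by fluorescence intensity in a cell-free format, 0.75 h post-dosing, acetonitrile as negative control. Screening at 10 uM in duplicate, with actives followed in concentration series up to 20 uM.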

[12] = biological target: human Caspase 5 (CASP5), CASP5 (gene 838) (UniProt P51878); assay: NVS_ENZ_hCASP5: NovaScreen (NVS) Enzymatic Assay for human Caspase 5 (CASP5) (AID 2283137)
Method in brief: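 Caspase 5 enzyme activity, detected as fluorescence signal loss, is measured in a biochemical format using E. coli-expressed protein. Reading occurs 2 hours post-dosing. Screening runs at 25 uM, with confirmed actives titrated to 50 uM maximum.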

Caspase-3 (Homo sapiens) = Caspase-3 (Homo sapiens) (UniProt P42574); assay: NVS_ENZ_hCASP3: NovaScreen (NVS) Enzymatic Assay for human Caspase 3 (CASP3) (AID 2283139)
Method in brief: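 Single-concentration screening at 25 uM in duplicate, with concentration-response follow-up to a 50 uM maximum for chemicals passing the threshold. Caspase-3 (human, E. coli-expressed) activity was read as substrate fluorescence after 1 h, with loss of signal relative to DMSO.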

[13] = biological target: human Caspase 10 (CASP10), CASP10 (gene 843) (UniProt Q92851); assay: NVS_ENZ_hCASP10: NovaScreen (NVS) Enzymatic Assay for human Caspase 10 (CASP10) (AID 2283133)
Method in brief: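 Fluorescence-intensity enzyme read-out of E. coli-expressed CASP10 activity, 1 h after compound. Single-point duplicates at 25 uM preceded concentration-response testing (top 50 uM) of hits; inhibition expressed as signal loss versus DMSO.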

Caspase-1 (Homo sapiens) = Caspase-1 (Homo sapiens) (UniProt P29466); assay: NVS_ENZ_hCASP1: NovaScreen (NVS) Enzymatic Assay for human Caspase 1 (CASP1) (AID 2283132)
Method in brief: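 Compounds were first tested in duplicate at 25 uM, with follow-up concentration series up to 50 uM. The bacterially expressed enzyme was read by fluorescence at 1 h post-dosing. Signal loss versus DMSO baseline indicates reduced enzyme activity.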

[14] = biological target: human Acid Phosphatase 1 (ACP1), ACP1 (gene 52) (UniProt P24666); assay: NVS_ENZ_hACP1: NovaScreen (NVS) Enzymatic Assay for human Acid Phosphatase 1 (ACP1) (AID 2283136)
Method in brief: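 Cell-free fluorescence read-out of phosphatase activity, substrate and product separated by mobility shift, taken 1.5 h after compound addition; protein produced in Sf9. Single 25 uM duplicate screen, followed by concentration series for actives, scored as signal loss relative to DMSO.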

rat CYP2D2, Cyp2d26 (gene 25053), sequence (P10634 whole entry, looked up, canonical isoform): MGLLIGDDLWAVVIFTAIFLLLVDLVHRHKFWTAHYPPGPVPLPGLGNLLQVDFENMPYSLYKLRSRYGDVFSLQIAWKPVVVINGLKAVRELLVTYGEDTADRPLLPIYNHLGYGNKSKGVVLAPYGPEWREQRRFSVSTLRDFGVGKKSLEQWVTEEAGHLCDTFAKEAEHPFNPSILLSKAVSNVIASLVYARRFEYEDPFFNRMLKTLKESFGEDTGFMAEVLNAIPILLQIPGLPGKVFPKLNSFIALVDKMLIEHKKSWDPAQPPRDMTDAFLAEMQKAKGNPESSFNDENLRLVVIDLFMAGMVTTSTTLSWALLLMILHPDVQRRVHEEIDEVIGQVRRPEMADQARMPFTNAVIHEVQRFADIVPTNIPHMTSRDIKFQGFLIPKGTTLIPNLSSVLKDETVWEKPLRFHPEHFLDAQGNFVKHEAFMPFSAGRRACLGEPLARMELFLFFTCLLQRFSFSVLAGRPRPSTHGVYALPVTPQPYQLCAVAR
rat CYP2C12, Cyp2c12 (gene 25011), sequence (P11510 whole entry, looked up): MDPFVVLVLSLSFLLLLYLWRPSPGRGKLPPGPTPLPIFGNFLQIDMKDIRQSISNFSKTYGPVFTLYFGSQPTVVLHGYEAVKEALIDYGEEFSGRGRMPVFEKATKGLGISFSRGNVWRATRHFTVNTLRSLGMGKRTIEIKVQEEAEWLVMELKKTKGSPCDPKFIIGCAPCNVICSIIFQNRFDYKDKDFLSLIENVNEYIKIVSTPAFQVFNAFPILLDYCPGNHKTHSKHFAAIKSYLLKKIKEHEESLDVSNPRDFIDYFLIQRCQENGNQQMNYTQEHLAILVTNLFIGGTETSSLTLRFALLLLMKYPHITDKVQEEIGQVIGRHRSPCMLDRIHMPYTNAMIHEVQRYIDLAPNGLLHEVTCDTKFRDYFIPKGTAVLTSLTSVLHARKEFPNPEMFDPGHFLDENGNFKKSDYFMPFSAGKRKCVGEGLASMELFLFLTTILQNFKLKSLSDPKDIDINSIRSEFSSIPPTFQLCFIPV
rat CYP2C11, Cyp2c11 (gene 29277), sequence (P08683 whole entry, looked up): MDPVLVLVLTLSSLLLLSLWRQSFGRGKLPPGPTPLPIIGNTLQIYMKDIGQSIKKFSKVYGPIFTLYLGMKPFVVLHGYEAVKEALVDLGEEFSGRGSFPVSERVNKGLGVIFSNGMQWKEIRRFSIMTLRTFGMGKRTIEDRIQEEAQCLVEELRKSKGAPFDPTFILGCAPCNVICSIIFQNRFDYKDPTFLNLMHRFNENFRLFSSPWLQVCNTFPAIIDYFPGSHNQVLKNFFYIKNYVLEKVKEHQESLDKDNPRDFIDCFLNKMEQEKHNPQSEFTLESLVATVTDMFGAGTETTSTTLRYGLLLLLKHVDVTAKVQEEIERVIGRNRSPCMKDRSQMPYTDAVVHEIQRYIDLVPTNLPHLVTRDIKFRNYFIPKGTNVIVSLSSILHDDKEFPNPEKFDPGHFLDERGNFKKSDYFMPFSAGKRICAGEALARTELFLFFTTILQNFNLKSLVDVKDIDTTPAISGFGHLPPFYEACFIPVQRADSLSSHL
rat CYP2D1, Cyp2d1 (gene 266684), sequence (P10633 whole entry, looked up): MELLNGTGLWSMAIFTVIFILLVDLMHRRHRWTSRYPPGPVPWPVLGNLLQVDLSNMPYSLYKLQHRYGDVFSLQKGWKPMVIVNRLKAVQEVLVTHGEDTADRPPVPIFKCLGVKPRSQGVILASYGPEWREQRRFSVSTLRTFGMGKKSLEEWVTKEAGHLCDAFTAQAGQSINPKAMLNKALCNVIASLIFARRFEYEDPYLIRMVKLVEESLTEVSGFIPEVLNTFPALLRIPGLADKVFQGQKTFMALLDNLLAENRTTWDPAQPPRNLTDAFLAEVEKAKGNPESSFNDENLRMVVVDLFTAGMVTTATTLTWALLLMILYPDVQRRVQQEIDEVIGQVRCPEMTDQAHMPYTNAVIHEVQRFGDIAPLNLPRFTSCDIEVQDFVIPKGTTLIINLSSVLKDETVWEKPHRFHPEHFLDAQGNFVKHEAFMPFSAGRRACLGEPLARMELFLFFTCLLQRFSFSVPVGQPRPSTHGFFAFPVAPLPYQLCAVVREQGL
human AKT serine/threonine Kinase 1 (AKT1), AKT1 (gene 207), sequence (P31749 whole entry, looked up): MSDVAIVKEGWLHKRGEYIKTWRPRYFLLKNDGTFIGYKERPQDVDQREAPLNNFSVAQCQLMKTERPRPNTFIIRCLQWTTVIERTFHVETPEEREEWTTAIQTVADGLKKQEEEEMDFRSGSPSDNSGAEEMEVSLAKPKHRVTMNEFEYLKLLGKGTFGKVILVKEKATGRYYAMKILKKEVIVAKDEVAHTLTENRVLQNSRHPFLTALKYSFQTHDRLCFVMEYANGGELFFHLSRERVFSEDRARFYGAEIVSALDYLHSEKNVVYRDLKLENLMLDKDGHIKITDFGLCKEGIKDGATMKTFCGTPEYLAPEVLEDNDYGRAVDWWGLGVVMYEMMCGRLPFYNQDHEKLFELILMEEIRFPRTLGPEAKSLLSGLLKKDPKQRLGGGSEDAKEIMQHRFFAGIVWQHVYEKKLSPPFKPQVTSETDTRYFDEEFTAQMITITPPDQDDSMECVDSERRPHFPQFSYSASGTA
rat CYP2A2, Cyp2a2 (gene 24895), sequence (P15149 whole entry, looked up): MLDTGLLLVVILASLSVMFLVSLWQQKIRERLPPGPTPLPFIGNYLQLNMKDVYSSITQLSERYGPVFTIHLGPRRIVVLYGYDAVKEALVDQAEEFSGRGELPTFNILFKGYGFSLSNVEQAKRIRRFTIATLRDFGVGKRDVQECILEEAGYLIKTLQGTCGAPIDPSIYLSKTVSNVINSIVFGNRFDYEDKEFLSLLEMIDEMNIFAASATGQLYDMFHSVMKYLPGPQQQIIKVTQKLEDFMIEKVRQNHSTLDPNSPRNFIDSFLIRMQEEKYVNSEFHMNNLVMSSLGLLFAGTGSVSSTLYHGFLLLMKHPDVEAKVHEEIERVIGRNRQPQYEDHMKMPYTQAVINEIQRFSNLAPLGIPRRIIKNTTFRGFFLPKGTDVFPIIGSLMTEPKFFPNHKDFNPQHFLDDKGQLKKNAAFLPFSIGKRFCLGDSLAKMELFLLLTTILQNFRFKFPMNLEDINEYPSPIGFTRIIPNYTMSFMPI
rat CYP2C13, Cyp2c13 (gene 171521), sequence (P20814 whole entry, looked up): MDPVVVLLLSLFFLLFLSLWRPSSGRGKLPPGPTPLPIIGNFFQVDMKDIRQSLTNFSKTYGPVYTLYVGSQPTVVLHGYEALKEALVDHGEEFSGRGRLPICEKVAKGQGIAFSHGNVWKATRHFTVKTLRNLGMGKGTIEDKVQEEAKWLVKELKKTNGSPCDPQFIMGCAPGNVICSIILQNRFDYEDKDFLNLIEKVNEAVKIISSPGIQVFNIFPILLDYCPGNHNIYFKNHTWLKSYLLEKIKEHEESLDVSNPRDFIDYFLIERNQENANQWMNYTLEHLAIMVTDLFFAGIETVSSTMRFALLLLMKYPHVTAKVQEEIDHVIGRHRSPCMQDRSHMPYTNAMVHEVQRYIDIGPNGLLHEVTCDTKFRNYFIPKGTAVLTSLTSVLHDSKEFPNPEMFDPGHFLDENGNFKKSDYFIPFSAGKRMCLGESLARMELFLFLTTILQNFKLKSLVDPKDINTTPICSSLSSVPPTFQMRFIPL
human AMP-activated Protein Kinase, alpha 1 (AMPKa1), PRKAA1 (gene 5562), sequence (Q13131 whole entry, looked up): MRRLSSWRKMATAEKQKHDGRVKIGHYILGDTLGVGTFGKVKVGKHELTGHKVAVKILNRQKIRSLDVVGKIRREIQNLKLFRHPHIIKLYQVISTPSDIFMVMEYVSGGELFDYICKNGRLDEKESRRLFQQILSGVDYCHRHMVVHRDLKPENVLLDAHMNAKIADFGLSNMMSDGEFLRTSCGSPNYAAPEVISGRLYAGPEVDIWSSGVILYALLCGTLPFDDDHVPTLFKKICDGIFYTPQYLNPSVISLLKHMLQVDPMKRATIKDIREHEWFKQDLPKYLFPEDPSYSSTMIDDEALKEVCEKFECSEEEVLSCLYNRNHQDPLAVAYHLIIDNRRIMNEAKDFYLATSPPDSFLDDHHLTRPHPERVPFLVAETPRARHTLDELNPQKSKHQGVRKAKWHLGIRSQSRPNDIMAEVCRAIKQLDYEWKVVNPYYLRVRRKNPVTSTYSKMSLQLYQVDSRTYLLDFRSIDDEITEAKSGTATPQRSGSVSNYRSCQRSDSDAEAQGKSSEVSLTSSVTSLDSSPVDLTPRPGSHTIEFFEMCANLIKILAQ
human Caspase 5 (CASP5), CASP5 (gene 838), sequence (P51878 whole entry, looked up): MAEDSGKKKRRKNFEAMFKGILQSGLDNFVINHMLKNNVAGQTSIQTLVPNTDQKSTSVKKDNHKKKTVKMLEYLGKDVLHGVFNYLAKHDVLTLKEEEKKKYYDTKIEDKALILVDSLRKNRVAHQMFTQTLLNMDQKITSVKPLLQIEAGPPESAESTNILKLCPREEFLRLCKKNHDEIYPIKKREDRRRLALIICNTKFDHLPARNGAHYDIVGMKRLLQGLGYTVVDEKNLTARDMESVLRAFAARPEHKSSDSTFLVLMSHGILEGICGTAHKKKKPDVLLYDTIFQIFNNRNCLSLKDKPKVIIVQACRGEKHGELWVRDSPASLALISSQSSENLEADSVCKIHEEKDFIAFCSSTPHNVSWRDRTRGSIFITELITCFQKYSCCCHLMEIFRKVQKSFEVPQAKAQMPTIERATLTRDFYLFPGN
rat CYP3A2, Cyp3a2 (gene 266682), sequence (P05183 whole entry, looked up): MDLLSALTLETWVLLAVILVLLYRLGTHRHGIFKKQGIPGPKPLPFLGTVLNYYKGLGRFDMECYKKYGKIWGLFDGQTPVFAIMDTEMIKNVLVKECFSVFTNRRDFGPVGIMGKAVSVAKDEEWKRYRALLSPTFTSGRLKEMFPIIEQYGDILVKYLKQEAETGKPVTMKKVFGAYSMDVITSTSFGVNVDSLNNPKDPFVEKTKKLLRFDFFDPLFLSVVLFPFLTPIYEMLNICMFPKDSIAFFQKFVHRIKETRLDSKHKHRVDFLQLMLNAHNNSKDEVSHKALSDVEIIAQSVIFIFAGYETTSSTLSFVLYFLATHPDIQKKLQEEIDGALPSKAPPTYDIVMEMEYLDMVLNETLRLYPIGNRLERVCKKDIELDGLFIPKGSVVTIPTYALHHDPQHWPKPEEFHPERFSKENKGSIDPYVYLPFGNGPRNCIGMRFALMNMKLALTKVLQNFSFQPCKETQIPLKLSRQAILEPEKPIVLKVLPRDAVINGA

**Q.** `CCC(C)(NC(=O)c1cc(Cl)c(C)c(Cl)c1)C(=O)CCl` (centres undefined) was tested. Which outcome [1] did it give?
**A.** The outcome was “inactive”.

**Q.** `COc1nn(CSP(=S)(OC)OC)c(=O)s1` was tested. Which AC50 [2] did it give?
**A.** The AC50 was 4.97 µM (active).

**Q.** And the AC50 (rat CYP2B1, gene 24300)?
**A.** Its AC50 is 2.65 µM (active).

**Q.** And the AC50 [3]?
**A.** Its AC50 is 0.564 µM (active).

**Q.** And the AC50 (rat CYP2C6, gene 293989)?
**A.** Its AC50 is 0.258 µM (active).

**Q.** And the AC50 (rat CYP3A1, gene 25642)?
**A.** Its AC50 is 4.25 µM (active).

**Q.** And the AC50 [4]?
**A.** Its AC50 is 0.774 µM (active).

**Q.** How did the outcome [5] turn out when `N#Cc1c(Cl)c(Cl)c(Cl)c(C#N)c1Cl` was run?
**A.** Its outcome is “inactive”.

**Q.** What about the outcome [6] of the same compound?
**A.** Its outcome is “inactive”.

**Q.** And the outcome [7]?
**A.** The outcome was “inactive”.

**Q.** And the AC50 (rat CYP3A1, gene 25642)?
**A.** The AC50 was 1.22 µM (active).

**Q.** And the AC50 [4]?
**A.** The AC50 was 0.241 µM (active).

**Q.** What about the outcome [8] of the same compound?
**A.** Its outcome is “inactive”.

**Q.** And the AC50 [9]?
**A.** Its AC50 is 4.96 µM (active).

**Q.** And the outcome [10]?
**A.** Its outcome is “inactive”.

**Q.** With `Oc1ccc(Cl)cc1Cc1ccccc1` as the compound, how does the AC50 (rat CYP2B1, gene 24300) read?
**A.** The AC50 was 6.42 µM (active).

**Q.** What about the AC50 [3] of the same compound?
**A.** Its AC50 is 7.16 µM (active).

**Q.** What about the AC50 (rat CYP2C6, gene 293989) of the same compound?
**A.** The AC50 was 5.19 µM (active).

**Q.** What about the AC50 [1] of the same compound?
**A.** The AC50 was 6.35 µM (active).

**Q.** And the AC50 [11]?
**A.** Its AC50 is 10 µM (active).

**Q.** What about the AC50 [7] of the same compound?
**A.** The AC50 was 5.11 µM (active).

**Q.** What about the AC50 (rat CYP3A1, gene 25642) of the same compound?
**A.** Its AC50 is 8.2 µM (active).

**Q.** What about the outcome [9] of the same compound?
**A.** The outcome was “inactive”.

**Q.** What about the outcome [12] of the same compound?
**A.** Its outcome is “inactive”.

**Q.** What about the outcome [10] of the same compound?
**A.** The outcome was “inactive”.

**Q.** What does the source list for `CCOC1Oc2ccc(OS(C)(=O)=O)cc2C1(C)C` (centres undefined)?
**A.** AC50 [2]: 6.21 µM (active); AC50 [3]: 4.18 µM (active); AC50 [6]: 2.33 µM (active); AC50 [1]: 7.5 µM (active); outcome [11]: inactive; AC50 (rat CYP3A1, gene 25642): 6.95 µM (active); outcome (Caspase-3 (Homo sapiens)): inactive

**Q.** What does the source list for `COC(=O)c1ccccc1S(=O)(=O)NC(=O)N(C)c1nc(C)nc(OC)n1`?
**A.** AC50 [13]: 6.07 µM (active); outcome [10]: inactive

**Q.** How did the AC50 [2] turn out when `O=C(O)C(F)(F)C(F)(F)C(F)(F)C(F)(F)C(F)(F)C(F)(F)C(F)(F)F` was run?
**A.** Its AC50 is 2.68 µM (active).

**Q.** And the outcome (rat CYP3A1, gene 25642)?
**A.** Its outcome is “inactive”.

**Q.** What about the outcome (Caspase-1 (Homo sapiens)) of the same compound?
**A.** Its outcome is “inactive”.

**Q.** What about the outcome [14] of the same compound?
**A.** The outcome was “inactive”.

**Q.** What about the outcome [12] of the same compound?
**A.** Its outcome is “inactive”.

**Q.** How did the outcome [6] turn out when `[2H]C1([2H])[n+]2ccccc2-c2cccc[n+]2C1([2H])[2H]` was run?
**A.** The outcome was “inactive”.

**Q.** What about the AC50 [7] of the same compound?
**A.** The AC50 was 10 µM (active).

**Q.** What about the outcome [8] of the same compound?
**A.** Its outcome is “inactive”.

**Q.** Which AC50 (rat CYP2C6, gene 293989) does the source give for `COP(=S)(OC)Oc1ccc(SC)c(C)c1` here?
**A.** Its AC50 is 1.83 µM (active).

**Q.** For `Cc1[nH]c(=O)n(C(C)(C)C)c(=O)c1Cl`, which AC50 [11] is on record?
**A.** The AC50 was 3.45 µM (active).
